D2 PAM-1 – Beta-Arrestin HTS for Positive Allosteric Modulators of the Human D2 Dopamine Receptor: Potentiators | DiscoveRx D2 beta-arrestin cells, luminescence, 90 min; 100% = 57 uM dopamine signal | D(2) dopamine receptor (Homo sapiens), P14416 | potentiation, % (test concentration not listed) | 360,000 tested, 0.23% active | AID 624464, 2012; in the data active = potentiation above about 50%; inconclusive = mostly about 30% to 49%
Target sequence (P14416 whole entry, looked up): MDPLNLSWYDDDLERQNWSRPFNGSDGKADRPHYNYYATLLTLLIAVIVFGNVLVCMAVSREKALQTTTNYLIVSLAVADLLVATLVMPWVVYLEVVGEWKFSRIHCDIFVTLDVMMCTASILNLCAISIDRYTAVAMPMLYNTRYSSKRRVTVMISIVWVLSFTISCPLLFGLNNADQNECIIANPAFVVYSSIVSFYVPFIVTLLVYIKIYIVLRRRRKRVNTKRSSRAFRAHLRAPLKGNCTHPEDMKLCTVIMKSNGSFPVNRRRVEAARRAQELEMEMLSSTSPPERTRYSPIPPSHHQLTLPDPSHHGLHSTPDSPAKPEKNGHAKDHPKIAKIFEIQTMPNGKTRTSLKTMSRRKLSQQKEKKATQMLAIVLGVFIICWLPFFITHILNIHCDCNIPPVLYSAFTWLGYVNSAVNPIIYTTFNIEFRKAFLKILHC
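D2 cells co-treated with compound plus 50 nM dopamine (EC20) for 90 min at 37 deg C to detect potentiation. Beta-arrestin recruitment was read as enzyme-fragment luminescence after 1 h at ambient temperature. Full response was set by 57 uM dopamine.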
D2 ag-1 – Beta-Arrestin HTS for Positive Allosteric Modulators of the Human D2 Dopamine Receptor: Agonists; D(2) dopamine receptor (Homo sapiens), P14416; DiscoveRx PathHunter D2 beta-arrestin, luminescence, 90 min; 100% = 57 uM dopamine signal; activation, % (test concentration not listed); 360,000 tested, 0.084% active; in the data active = activation above about 40%; inconclusive = between about 15% and that limit
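DiscoveRx PathHunter D2 beta-arrestin cells (2,100/well) attached overnight, then compound-stimulated 90 min at 37 C in HBSS/10 mM HEPES/0.1% Tween-20 buffer; beta-galactosidase complementation read by luminescence after 1 h at ambient temperature. Dopamine 57 uM final (EC100) as control.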
D2 antag – HTS Assay for Allosteric Antagonists of the Human D2 Dopamine Receptor: Primary Screen for Antagonists. HEK293 TREx D2 cells, calcium flux, dopamine EC80. inhibition, % at 10 µM. 340,000 tested, 2% active. AID 485344, 2010; in the data active = inhibition above about 30%; inactive = below that, where a call was filed; also: 0% is about no effect
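Read-out: kinetic calcium fluorescence (1 cycle/s) in inducible HEK293 T-REx D2 cells after an EC80 dopamine addition that followed 180 s compound preincubation. Loss of the dopamine response indicates antagonism.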
D2 ag-2 – HTS Assay for Allosteric Agonists of the Human D2 Dopamine Receptor: Primary Screen for Agonists; D(2) dopamine receptor (Homo sapiens), P14416; HEK293 T-REx D2 cells, calcium flux agonist mode; activation, % at 2 µM; 340,000 tested, 0.53% active; AID 485358, 2010;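 active = activation over 3 SD above normal in the single-dose calcium agonist read, cut at about 30% in these data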; also: 0% is about no effect
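Tetracycline-induced HEK293 Trex cells with D2 receptor force-coupled to calcium signaling, plated overnight at 30 C and loaded with no-wash calcium dye. Calcium flux read kinetically for 180 s after compound addition; responses flag agonists.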
D2 PAM-2 – HTS Assay for Positive Allosteric Modulators of the Human D2 Dopamine Receptor: Primary Screen for Potentiators. D(2) dopamine receptor (Homo sapiens), P14416. HEK293 T-REx D2, calcium flux, EC20 dopamine potentiation. potentiation, % at 10 µM. 340,000 tested, 0.34% active. AID 485347, 2010;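 active = potentiation over 3 SD above the plate norm, cut at about 30% in these data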; also: 0% is about no effect
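Cells plated with tetracycline inducer and held overnight at 30 C; calcium dye loaded 30–90 min at room temperature; baseline taken, compound added and read 180 s; EC20 dopamine then added and read 180 s.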
* hit, by the source's call; ? = inconclusive; · = not tested or not shown. Shown are actives, neighbours in structure and some others; about 2.4% of the full set was active somewhere.

SMILES	D2 PAM-1	D2 ag-1	D2 antag	D2 ag-2	D2 PAM-2
O=C(NCC1CCOCC1)c1ccc2nc(Cc3cccc(Cl)c3)oc2c1	-5	-5	61*	1	-22
O=C(Cc1ccccc1[N+](=O)[O-])NCc1ccc(Cl)cc1Cl	7	-1	33*	-3	6
CN(C)S(=O)(=O)Nc1ccc(Oc2ccccc2)cc1	-20	-1	35*	0	3
Cc1ccc(NS(=O)(=O)c2cnc(N)nc2)c(C)c1	·	·	·	2	-7
CCOC(=O)c1cc(S(=O)(=O)NC2CCC(C)CC2)cn1C (stereo not given)	1	3	-10	0	99*
Cc1cc(C(=O)Nc2ccc([N+](=O)[O-])cn2)cs1	-3	9	30*	0	12
O=C1COc2ccc(C(=O)COC(=O)c3ccc(Cl)cc3[N+](=O)[O-])cc2N1	52*	?	9	0	-1
COC(=O)c1ccc2c(c1)NC(=O)C(N1CCOCC1)S2 (stereo not given)	2	2	-1	-1	-6
CSc1ccc(CNC(=O)Cn2nc(N3CCN(c4ccccc4)CC3)ccc2=O)cc1	·	·	·	0	-3
CCCCNC(=O)c1nc(C2CCN(S(=O)(=O)c3c(F)cccc3F)CC2)oc1-c1cccc(C(F)(F)F)c1	3	2	·	·	·
CCOc1ccc(CN2CCCC(CO)(Cc3ccccc3F)C2)cc1 (stereo not given)	-4	-5	67*	0	-35
O=C(c1ccco1)N1CCN(Cc2cn[nH]c2-c2ccc(F)cc2F)CC1	4	4	-20	28	-5
CCN1CCCC1CNC(=O)c1cc2c(OC)cccc2[nH]1 (stereo not given)	-24	-3	·	·	·
COc1ccc(S(=O)(=O)N(Cc2cccnc2)Cc2cc3ccccc3[nH]c2=O)cc1	4	3	8	1	5
CCCc1ccc(OCC(=O)Nc2sc3c(c2C(=O)OCC)CCC(C(C)(C)C)C3)cc1 (stereo not given)	·	·	·	-1	·
CCOc1ccccc1NC(=O)c1ccc2c(O)c(S(=O)(=O)c3ccccc3)c(=O)[nH]c2c1	-3	-1	·	·	·
CCCCNc1c(-c2ccc(SC3CCCCC3)c(OC)c2)nc2ccc(C)cn12	2	7	·	·	·
COc1ccc(OC)c(CN2CCN(C(=O)c3ccc(F)cc3)CC2)c1	-27	-4	41*	1	4
O=C(NCc1ccccc1CN1CCCC1)c1ccc(Cl)c(S(=O)(=O)N2CCCC2)c1	-32	-2	33*	0	-26
CN(C)c1ccc(/C=C/C(=O)c2cccc(Br)c2)cc1	-6	2	2	113*	-3
COc1cccc(-n2cnnn2)c1	-14	-1	38*	0	-11
COC(=O)CCC(=O)OC1(C)C(=O)C=C2C=C(C3CC3)N(CC3CC3)C=C2C1=O (stereo not given)	18	7	17	4	-13
CN1CCN(c2nc(-c3ccccc3)cc(C(F)(F)F)n2)CC1	-36	-3	75*	-1	-7
COc1cc(N)ccc1NC(=O)c1cccs1	79*	9	11	0	9
COc1cccc(C(=O)NCC2CCCN(C3CCCCC3)C2)c1OC (stereo not given)	1	0	57*	1	-17
SMILES	D2 PAM-1	D2 ag-1	D2 antag	D2 ag-2	D2 PAM-2
COc1ccc(CN(CC(=O)NCC2CCCO2)C(=O)CNS(=O)(=O)c2ccccc2)cc1 (stereo not given)	-5	-3	2	2	-8
Cc1noc(/C=C/c2ccco2)c1S(=O)(=O)N1CCC(C(=O)Nc2ccc(F)cc2F)CC1	·	·	·	0	0
O=C1c2ccccc2CCCC12N=NCC2c1cccc2ccccc12 (stereo not given)	119*	?	·	·	·
O=C(NCc1ccc(Cl)cc1)C1CCCN(c2cnccn2)C1 (stereo not given)	-11	-3	36*	-1	-4
Cc1cccn2c(=O)c(C=C(C#N)C#N)c(N3CCN(C)CC3)nc12	-12	-3	-10	1	9
CC(C)NC(=O)c1ccc(C2SCC(=O)N2Cc2ccccc2)cc1 (stereo not given)	0	2	50*	0	8
Cc1cccc(C)c1OCc1cc(=O)n2c(-c3ccccc3)csc2n1	·	·	·	0	·
CCOC(=O)c1ccc(N2CCN(c3cc(Cl)ccc3C)CC2)c(NC(=O)Nc2cccc(OC)c2)c1	·	·	·	-1	-11
CC(OC(=O)C1CCCC1)C(=O)Nc1ccc(S(N)(=O)=O)cc1 (stereo not given)	-8	0	-13	0	9
C=CCc1ccc(OCC(O)CN2CCN(c3ccccc3OC)CC2)c(OC)c1 (stereo not given)	-12	5	7	-1	7
CC(C)=CCN1CCN(Cc2cccn2-c2ccccn2)CC1CCO (stereo not given)	-6	-6	99*	-2	-5
O=C1c2ccccc2C(=O)N1Cc1ccco1	-17	-1	-2	0	1
COc1cc(C(=O)NCC(=O)NC(C)c2ccc(-n3ccnc3)cc2)cc(OC)c1OC (stereo not given)	16	4	-4	0	-3
CC(=O)N1CCc2[nH]c3ccc(C)cc3c2C1	-7	-2	7	1	4
c1ccc2c(c1)Nc1cc3ccccc3cc1O2	91*	?	·	·	·
CC(=O)Nc1cccc(NC(=O)Nc2cccc3ccccc23)c1	-9	2	46*	0	-12
COc1ccc(CN2CCCC(CO)(Cc3ccc(F)cc3F)C2)cc1 (stereo not given)	-12	-2	43*	1	-23
CCOc1cccc(CC(=O)N2CCc3c([nH]c4ccccc34)C2c2ccc(C)cc2)c1OCC (stereo not given)	·	·	·	0	-1
CN(C)C(=O)c1ccc(NC(=O)COC(=O)CCN=C2NS(=O)(=O)c3ccccc32)cc1	-3	0	·	·	·
O=C(O)c1nn(CCOc2c(Cl)cccc2Cl)c(=O)c2ccccc12	-2	3	4	-1	45*
COc1ccc(OC)c(NC(=O)c2cc(-c3ccc(C)cc3O)n[nH]2)c1	13	-4	32*	-1	-1

Screening data as filed in PubChem.
